A selection: hits, their analogues and other compounds. The true share with any hit is near 0.8%.
FEN1 inh-1: qHTS Assay for the Inhibitors of Human Flap endonuclease 1 (FEN1). 390,000 tested, 0.35% active. Recombinant FEN1 flap cleavage, fluorescence, 15 min. P39748. AID 588795, 2011. Potency, µM (top dose mostly 114 µM), for the others: at the highest dose activity change, negative = inhibition, most hits filed as inhibitors; note: potency is the fitted concentration of half-maximal effect; % is set by controls: 0 for no effect and ±100 for the full control effect; nearly all actives have a fitted effect of over 65% in size
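Steps: FEN1 (10 nM) dispensed; compound added by pin tool; 15 min at room temperature; substrate added to 50 nM final; reads at 0 min and 15 min; data normalized and fitted (four-parameter Hill).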
PI4K2A block: qHTS for small molecular inhibitors of PI4K2A; activity change, negative = inhibition, % at 76.9 µM; Phosphatidylinositol 4-kinase type 2-alpha (Homo sapiens), Q9BTU6; AID 1346378, 2018; 420,000 tested, 0.13% active; purified PI4K2A, ADP-Glo luminescence, 1 h; stronger effect = lower value; in the data active = activity change below about -50%; inconclusive = mostly about -30% to -49%;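 note: -100% = wells without enzyme as full effect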
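PI4K2A activity was measured by ADP-Glo luminescence: enzyme (4 ug/mL stock) and phosphatidylinositol (1.2 mM stock) in Tris pH 7.5/MgCl2/EGTA/Triton X-100 buffer were reacted with ATP (300 microM stock) for one hour at ambient temperature.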
TDP1 block: qHTS Assay for Inhibitors of Tyrosyl-DNA Phosphodiesterase (TDP1) | recombinant TDP1, AlphaScreen DNA substrate cleavage | Potency, µM (doses to about 130 µM), for inactives: at the highest dose activity change, negative = inhibition, actives largely listed as inhibitors | 350,000 tested, 0.28% active | AID 485290, 2010; note: potency is the fitted concentration of half-maximal effect; % is set by controls: 0 for no effect and ±100 for the full control effect; nearly all actives have a fitted effect of over 40% in size
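Here, a 5' biotin and 3' phosphotyrosine-FITC DNA oligonucleotide reports Tdp1 activity: intact substrate bridges AlphaScreen beads, while cleavage leaves a 3' phosphate and drops signal. All incubations at room temperature.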
APE1 inh-1: qHTS Assay for Inhibitors of the Human Apurinic/apyrimidinic Endonuclease 1 (APE1); recombinant APE1, TAMRA/BHQ-2 abasic DNA cleavage fluorescence; DNA repair nuclease/redox regulator APEX1 (Homo sapiens), P27695; AID 2517, 2012; 350,000 tested, 0.35% active; Potency, µM (titrated, usually from 65.8 µM), for inactives: at the top dose activity change, negative = inhibition, hits mostly inhibitors;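 note: potency is the fitted concentration of half-maximal effect; plate controls were vehicle for no effect and reference inhibitor for full effect; nearly all actives have a fitted effect of over 55% in size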
Target sequence (P27695 whole entry, looked up): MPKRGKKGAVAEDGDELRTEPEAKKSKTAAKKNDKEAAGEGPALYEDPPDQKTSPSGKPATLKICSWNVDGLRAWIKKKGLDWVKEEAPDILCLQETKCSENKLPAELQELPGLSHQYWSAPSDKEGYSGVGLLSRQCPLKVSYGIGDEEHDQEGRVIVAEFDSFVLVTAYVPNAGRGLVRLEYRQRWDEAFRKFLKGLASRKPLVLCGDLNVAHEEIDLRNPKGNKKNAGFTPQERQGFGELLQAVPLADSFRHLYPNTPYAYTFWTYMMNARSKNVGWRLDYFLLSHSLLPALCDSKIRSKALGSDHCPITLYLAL
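Step 1: APE1 (0.75 nM) with compound, 15 min RT. Step 2: add 50 nM fluorophore/quencher THF duplex. Step 3: three fluorescence reads 60 s apart (525/598 nm); read 3 minus read 1 = reaction progress.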
Tb PFK inh: qHTS Assay to Find Inhibitors of T. brucei phosphofructokinase; T. brucei PFK, ADP-Glo luminescence; Potency, µM (titrated, usually from 57.5 µM), without a hit: top-dose activity, negative = inhibition, hits mostly inhibitors; 330,000 tested, 0.17% active;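 note: potency is the fitted concentration of half-maximal effect; 0% = uninhibited 1x PFK enzyme wells and -100% = no-enzyme wells; nearly all actives have a fitted effect of over 60% in size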
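Luminescent ADP detection (ADP-Glo, two-step: ATP depletion then ADP-to-ATP conversion for luciferase) reported PFK activity after 45 min room-temperature reaction of 1.25 nM enzyme with 0.5 mM F6P and 0.1 mM ATP at pH 8.0.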
PGK inhibitor: qHTS Assay to Find Inhibitors of Phosphoglycerate Kinase; Phosphoglycerate kinase, glycosomal (Trypanosoma brucei brucei), P07378; Potency, µM (highest dose often 57.5 µM), without a hit: at the top dose activity change, negative = inhibition, most hits filed as inhibitors; PGK/GAPDH coupled, Kinase-Glo luminescence, 60 min; 380,000 tested, 0.043% active; note: potency is the fitted concentration of half-maximal effect; % is set by controls: 0 for no effect and ±100 for the full control effect; nearly all actives have a fitted effect of over 60% in size
Target sequence (P07378 whole entry, looked up): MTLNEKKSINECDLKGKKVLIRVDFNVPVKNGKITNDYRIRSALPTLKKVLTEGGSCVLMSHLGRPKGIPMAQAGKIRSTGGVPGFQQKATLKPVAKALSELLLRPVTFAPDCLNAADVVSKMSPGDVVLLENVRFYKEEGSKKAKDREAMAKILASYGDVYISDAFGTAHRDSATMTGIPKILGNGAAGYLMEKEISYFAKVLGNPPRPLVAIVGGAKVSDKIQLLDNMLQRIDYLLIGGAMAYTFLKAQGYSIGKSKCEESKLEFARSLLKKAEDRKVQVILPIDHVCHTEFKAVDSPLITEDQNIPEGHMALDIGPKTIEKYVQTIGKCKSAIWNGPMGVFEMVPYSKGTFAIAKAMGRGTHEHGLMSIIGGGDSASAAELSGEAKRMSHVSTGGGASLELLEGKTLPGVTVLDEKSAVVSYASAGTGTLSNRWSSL
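Recombinant glycosomal PGK reaction used 1,3-bisphosphoglycerate generated in-well by GAPDH (100nM final) in 100mM TEA pH 7.6, 5mM MgCl2, 0.01% Tween-20. After 60 minutes at room temperature, ATP was read by Kinase-Glo Plus luminescence end-point.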
DNA dye displace: Counterscreen for APE1 Inhibitors: Fluorescent Dye Displacement Assay; shares compounds with APE1 inh-1; DNA fluorescent dye displacement counterscreen, fluorescence; Potency, µM (series often up to 28.5 µM), without a hit: at the highest dose activity change, negative = inhibition, actives largely listed as inhibitors; 480 tested, 7% active;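 note: loss of thiazole orange fluorescence as the dye is displaced from duplex DNA; potency is the fitted concentration of half-maximal effect; 0% = ThO with dsDNA and no compound and -100% = ThO without dsDNA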
Endo IV inh: Counterscreen for APE1 Inhibitors: qHTS Assay for Inhibitors of Endonuclease IV | 560 tested, 4% active | Potency, µM (highest dose often 27.1 µM), for inactives: at the highest dose activity change, negative = inhibition, actives largely listed as inhibitors | E. coli Endo IV, fluorogenic AP-site DNA cleavage | AID 2565, 2010 | shares compounds with APE1 inh-1;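 note: potency is the fitted concentration of half-maximal effect; plate controls were uninhibited enzyme wells for no effect and no enzyme buffer wells for full effect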
APE1 inh-2: Confirmation qHTS Assay for Inhibitors of the Human Apurinic/apyrimidinic Endonuclease 1 (APE1); shares compounds with APE1 inh-1; purified APE1, fluorogenic abasic-site DNA cleavage; Potency, µM (top dose mostly 57.1 µM), for inactives: at the top dose activity change, negative = inhibition, usual class: inhibitors; 750 tested, 44% active; AID 2572, 2010; note: potency is the fitted concentration of half-maximal effect; % is set by controls: 0 for no effect and ±100 for the full control effect; nearly all actives have a fitted effect of over 30% in size
APE1 FP: qHTS FP-Based Assay for Inhibitors of the Human Apurinic/apyrimidinic Endonuclease 1 (APE1); shares compounds with APE1 inh-1; AID 2573, 2010; Potency, µM (top dose mostly 28.5 µM), inactives show at the top dose activity, negative = inhibition, most hits filed as inhibitors; APE1 binding to TAMRA-labelled double-stranded DNA, fluorescence polarization displacement; 480 tested, 7% active; note: potency is the fitted concentration of half-maximal effect; % is set by controls: 0 for no effect and ±100 for the full control effect
FEN1 inh-2: qHTS Assay for the Inhibitors of FEN1: Confirmatory Assay for Cherry-picked Compounds; shares compounds with FEN1 inh-1; FEN1 flap cleavage, TAMRA/BHQ2 fluorogenic DNA substrate; Potency, µM, hits mostly inhibitors; 880 tested, 79% active; note: potency is the fitted concentration of half-maximal effect; nearly all actives have a fitted effect of over 60% in size
An asterisk follows results filed as active; i = inactive; ? = inconclusive; . = not tested or not shown; [ ] = dose if it differs, or a comment. Unless noted, calls come from the whole dose curve; as a rule, active = well fitted curve in the direction sought with a large enough effect; inconclusive = small, poorly fitted or top-dose-only effect, or another doubt; inactive = no such curve, though single readings can be large; an effect the other way counts as inactive or inconclusive.

SMILES	FEN1 inh-1	PI4K2A block	TDP1 block	APE1 inh-1	Tb PFK inh	PGK inhibitor	APE1 inh-2	FEN1 inh-2	others
COCCCNC(=O)c1cccn2c(=O)c3cc4ccccc4cc3nc12	?	0	9%	?	-3%	-10%	.	?
O=C1c2cccc3cc([N+](=O)[O-])cc(c23)C(=O)N1CCN1CCCC1	14µM*	-3	-1%	?	-8%	1%	.	11*
Cc1ccc(CN2C(=O)N/C(=C\c3ccc(-c4ccc(C(=O)O)cc4C)o3)C2=O)cc1	45µM*	0	8.9µM*	16µM*	1%	?	?	76*	DNA dye displace=?;Endo IV inh=13%;APE1 FP=0%
COc1ccc(-c2noc(C3CCCN(C(=O)c4ccc(F)cc4)C3)n2)cc1 (configuration not stated)	89µM*	0	.	-7%	4%	-1%	.	.
CCn1c(SCC(=O)NN=Cc2c[nH]c3ccccc23)nc2ccccc21	.	0	.	.	.	.	.	.
CCn1cc(C(=O)O)c(=O)c2cc(F)c(N3CCN(S(=O)(=O)c4ccc(NC(=O)OC)cc4)CC3)cc21	?	-3	?	3%	-5%	-1%	-28%	.
O=C(O)C(c1ccccc1)N1C(=O)/C(=C\c2ccc(O)c(O)c2)SC1=S (configuration not stated)	?	-6	.	-38%	?	?	.	30*
COc1ccc(/C=N/NC(=O)c2[nH]c3ccc(Cl)cc3c2-c2ccccc2)c(C(=O)O)c1OC	?	-3	.	-4%	1%	-14%	.	38*
N#C/C(=C\c1ccc([N+](=O)[O-])o1)C(=O)Nc1ccc(F)cc1	-19%	-17	6%	21%	-27%	6%	.	48*
O=C(Nc1ccc2oc(-c3ccncc3)nc2c1)c1ccc(F)cc1	16%	1	79µM*	5%	-4%	-4%	?	.
COc1ccc(NC(=O)c2cc3c(-c4ccc(OC)c(OC)c4)nn(C)c3s2)cc1OC	11µM*	1	8%	?	0%	5%	13µM*	11*	DNA dye displace=9%;Endo IV inh=11µM*;APE1 FP=-4%
COc1cc([N+](=O)[O-])cc(/C=N/NC(=O)CC#N)c1O	.	.	-8%	?	25%	.	?	.	DNA dye displace=-7%;Endo IV inh=1%;APE1 FP=?
O=C1NC2CCCCN2C12CCN(CCCN1c3ccccc3CCc3ccc(Cl)cc31)CC2 (configuration not stated)	.	-3	.	.	.	.	.	.
Cc1cc(/C=C2/C(=N)N3C(c4ccccc4)=CSC3=NC2=O)c(C)n1-c1ccccc1	-5%	-8	4%	1%	0%	-4%	.	.
Cc1cc(C)c2nc3sc(=Cc4ccc(-c5ccccc5C(=O)O)o4)c(=O)n3c2c1	.	-10	.	.	.	.	.	.
Nc1ccn([C@@H]2O[C@H](CO)[C@@H](O)C2O)c(=O)n1 (some centres not stated)	-2%	-5	-3%	-3%	-5%	-11%	-6%	.	DNA dye displace=-3%[57.1 µM];Endo IV inh=22%[57.1 µM];APE1 FP=7%[57.1 µM]
O=C1c2cccc3cc([N+](=O)[O-])cc(c23)C(=O)N1/N=C/c1ccc(O)cc1O	?	-4	5%	?	-5%	2%	.	43*
COc1cc(-c2cc(=O)c3c(O)c(OC)c(OC)c(OC)c3o2)cc(OC)c1OC	16%	-4	5%	-5%	1%	12%	.	.
Cc1ccc(NS(=O)(=O)c2ccc3c(c2)C(Cl)(Cl)C(=O)N3)cc1C	.	.	4%	.	.	.	.	.
CN(C)CCCNc1ncnc2sc(-c3ccccc3)cc12	?	2	.	-5%	1%	i	.	?
CC1OC(OC2C(OC3C(O[C@H]4CC[C@]5(C)C6C=C[C@]78OC[C@@]9(CC[C@@H](C)[C@H](C)C97)[C@H](O)C[C@@]8(C)[C@]6(C)CC[C@H]5C4(C)C)OC(C)C(O)C3O)OC(CO)C(O)C2O)C(O)C(O)C1O (some centres not stated)	.	.	-1%	-15%	-1%	.	.	.
COc1ccc(O)c(-c2nc3ccccc3c(=O)n2Cc2ccccc2)c1	.	.	2%	.	.	.	.	.
CC(=O)c1ccc(NC(=O)CSc2ccsc2[N+](=O)[O-])cc1	-4%	-20	.	?	-4%	-5%	3.5µM*	.	DNA dye displace=?;Endo IV inh=0%;APE1 FP=0%
NC(=O)c1ccc(-n2nnnc2SCC(=O)c2ccc(O)c(O)c2)cc1	-13%	0	.	4µM*	6%	?	11µM*	.	DNA dye displace=-4%;Endo IV inh=128%;APE1 FP=-1%
CCN(c1ccccc1)S(=O)(=O)c1cc(C(=O)O)ccc1C	-7%	8	22µM*	16µM*	-19%	-1%	32µM*	?
COc1ccc(-n2c(COc3ccccc3)nnc2SCc2nc3ccccc3[nH]2)cc1	.	-5	.	.	.	.	.	.
COc1ccc(/C=N/NC(=O)COc2cccc3cccnc23)cc1OC	-15%	-5	?	-2%	-21%	-8%	?	.
O=C1NC(=S)SC1=C1CCCC1	79µM*	3	.	10µM*	?	-12%	?	.	DNA dye displace=5%;Endo IV inh=61%;APE1 FP=-4%
COCCCNc1c2c3c(cccc3[nH]c1=O)C(=O)c1ccccc1-2	79µM*	17	4%	?	0%	-2%	?	60*	Endo IV inh=13µM*;APE1 FP=4µM*
